Source: PubChem BioAssay (National Center for Advancing Translational Sciences (NCATS))
PLK1 PBD block – inhibitors of human PLK1 polo-box domain binding. AID 720504. Potency, µM, without a hit: max response, negative = inhibition, hits mostly inhibitors. Plk1 PBD binding of FITC phosphopeptide, fluorescence polarization. actives 2.8% (n = 360,000). P53350; also: potency is read from the fitted curve at half-maximal effect; series mostly up to about 57 µM; % is scaled to controls: 0 for no effect and ±100 for the full control effect; nearly all actives have a fitted effect of over 65% in size
PI5P4K alpha inh – PI5P4K alpha (human) kinase inhibition. max response, %. AID 652105. PI5P4Kalpha enzyme, ADP-Glo luminescence, 60 min; stronger effect = lower value. actives 1.2% (n = 330,000); active = max response of -50% or lower; inconclusive = between -30% and -50%; inactive = -30% or higher; also: value at the top dose of about 77 µM; % is scaled to controls: 0 for no effect and ±100 for the full control effect
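PI5P4Kalpha ADP-Glo assay; 5 microM ATP final; 60 min RT reaction; HEPES pH 7.4/EGTA/CHAPS, 5% DMSO; controls lacking substrate or enzyme; luminescent end-point.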
BAZ2B block – inhibitors of human BAZ2B bromodomain. Q9UIF8. AlphaScreen BAZ2B-H3K14Ac peptide displacement. Potency, µM (titrated, usually from 114 µM), for the others: at the highest dose activity change, negative = inhibition, most hits filed as inhibitors. actives 4.4% (n = 360,000); also: potency is read from the fitted curve at half-maximal effect; % is scaled to controls: 0 for no effect and ±100 for the full control effect; nearly all actives have a fitted effect of over 60% in size
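Compounds, titrated to a top concentration of 110 uM, were incubated 30 min at room temperature with preformed BAZ2B/acetyl-K14 H3 peptide complex (50 nM each). Proximity signal was measured by AlphaScreen after 20 min with beads.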
JMJD2A Tudor inh – JMJD2A Tudor domain (human) inhibition | O75164 | AlphaScreen JMJD2A-Tudor / H3K4me3 peptide binding | Potency, µM (highest dose often 114 µM), for inactives: at the highest dose activity change, negative = inhibition, usual class: inhibitors | actives 4.4% (n = 390,000) | AID 504339; also: potency is read from the fitted curve at half-maximal effect; % is scaled to controls: 0 for no effect and ±100 for the full control effect; nearly all actives have a fitted effect of over 50% in size
Target sequence (O75164 whole entry, looked up, the tested form may be a part): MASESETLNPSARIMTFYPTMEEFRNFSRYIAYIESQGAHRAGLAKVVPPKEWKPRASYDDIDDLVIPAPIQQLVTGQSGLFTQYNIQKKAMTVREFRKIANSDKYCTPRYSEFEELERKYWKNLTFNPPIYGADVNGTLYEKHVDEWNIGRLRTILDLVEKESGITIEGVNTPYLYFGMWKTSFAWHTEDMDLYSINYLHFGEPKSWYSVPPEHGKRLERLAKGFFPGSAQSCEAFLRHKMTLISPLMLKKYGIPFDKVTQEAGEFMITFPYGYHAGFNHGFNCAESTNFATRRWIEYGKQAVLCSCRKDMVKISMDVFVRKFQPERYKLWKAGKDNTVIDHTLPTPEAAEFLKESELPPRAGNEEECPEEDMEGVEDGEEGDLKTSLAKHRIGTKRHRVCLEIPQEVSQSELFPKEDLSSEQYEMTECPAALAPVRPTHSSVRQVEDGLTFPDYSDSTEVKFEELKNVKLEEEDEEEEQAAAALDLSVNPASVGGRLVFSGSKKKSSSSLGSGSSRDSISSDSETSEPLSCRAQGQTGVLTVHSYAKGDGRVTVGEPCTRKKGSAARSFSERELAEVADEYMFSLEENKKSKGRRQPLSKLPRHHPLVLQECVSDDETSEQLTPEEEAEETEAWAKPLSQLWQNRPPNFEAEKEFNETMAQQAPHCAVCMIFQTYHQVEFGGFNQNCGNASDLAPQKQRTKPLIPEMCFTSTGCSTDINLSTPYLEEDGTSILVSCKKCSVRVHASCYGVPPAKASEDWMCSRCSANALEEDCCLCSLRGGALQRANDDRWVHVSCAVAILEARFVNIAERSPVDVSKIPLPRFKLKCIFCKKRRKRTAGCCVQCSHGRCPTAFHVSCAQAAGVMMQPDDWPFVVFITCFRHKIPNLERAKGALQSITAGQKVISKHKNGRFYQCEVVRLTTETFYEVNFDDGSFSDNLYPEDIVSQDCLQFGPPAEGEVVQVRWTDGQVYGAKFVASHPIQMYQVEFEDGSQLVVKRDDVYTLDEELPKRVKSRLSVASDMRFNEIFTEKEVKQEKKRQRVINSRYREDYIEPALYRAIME
G9a block – inhibitors of human histone lysine methyltransferase G9a | Q96KQ7 | G9a H3K9 monomethylation, AlphaScreen, 2 h | Potency, µM (series often up to 102 µM), for the others: at the top dose activity, negative = inhibition, hits mostly inhibitors | actives 8.8% (n = 350,000) | AID 504332; also: potency is read from the fitted curve at half-maximal effect; % is scaled to controls: 0 for no effect and ±100 for the full control effect; nearly all actives have a fitted effect of over 75% in size
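Chemiluminescent proximity detection of H3K9 monomethylation, read after 10 min bead incubation in the dark. Reaction: 20 nM G9a, 500 nM biotin-H3K9 peptide, 20 uM SAM cofactor, 2 h, room temperature, following 15 min enzyme-compound preincubation.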
HP1b binding inh – inhibitors of HP1-beta chromodomain binding to methylated histone tails. P83916. AlphaScreen HP1-beta / biotin-H3K9me3 peptide binding. Potency, µM (series often up to 114 µM), without a hit: top-dose activity change, negative = inhibition, hits mostly inhibitors. actives 0.56% (n = 390,000). AID 540317; also: potency is read from the fitted curve at half-maximal effect; nearly all actives have a fitted effect of over 70% in size
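AlphaScreen: HP1-beta (50 nM) preformed 30 min with biotin-H3(1-18)K9me3 peptide (50 nM) in PBS pH 7.4, 0.01% Tween-20. Compound added for 30 min at RT, then streptavidin donor/nickel chelate acceptor beads (10 ug/mL) for 30 min.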
* hit, by the source's call; ? = inconclusive; . = no result given; ! = not active in a repeat; [ ] = remark or other dose. A selection: hits, their analogues and other compounds. The true share with any hit is near 12%. Unless noted, calls follow the shape of the dose curve; as a rule, active = well fitted curve in the direction sought with a large enough effect; inconclusive = small, poorly fitted or top-dose-only effect, or another doubt; inactive = no such curve, though single readings can be large; an effect the other way counts as inactive or inconclusive.

SMILES	PLK1 PBD block	PI5P4K alpha inh	BAZ2B block	JMJD2A Tudor inh	G9a block	HP1b binding inh
CC/C=C\C/C=C\C/C=C\C/C=C\C/C=C\C/C=C\CCC(=O)O	.	.	.	.	7.1µM*	.
CC1CCCCN1C(=O)COC(=O)c1cc([N+](=O)[O-])ccc1N1CCOCC1 (centres undefined)	-1%	-7	8%	-8%	45µM*	17%
COc1ccc2nc(-c3ccc(N(C)C)cc3)sc2c1	.	.	.	-10%	.	.
CCOC(=O)c1cc(-c2ccc(/C=N\n3cnnc3)o2)ccc1Cl	-9%	-3	-6%	-33%	-8%[59 µM]	3%
CCCCCCSc1cccc(-c2nc3ccc(Cl)cn3c2NCCCC)c1	3%	1	.	26%	.	106%
O=C(NCc1ccc(Cl)cc1)c1cnc2sc(N3CCCC3)nn2c1=O	.	.	-1%	79µM*	-2%[59 µM]	25%
CN(CC(=O)Nc1ccccc1Cl)C(=O)Cn1cnc2ccccc2c1=O	-4%	1	2%	-9%	?	20%
COc1cccc(NC(=O)c2cccc(N3C(=O)C4CCC(C)CC4C3=O)c2)c1 (centres undefined)	-3%	0	-13%	-16%	12%	27%
CC1=C/C(=C\c2ccc3c(c2)OCO3)C(=O)S1	-21%	0	?	?	25µM*	-11%
COCCCNC(=O)CSc1ccsc1[N+](=O)[O-]	?	-20	-25%	-12%	-45%	33%
COc1ccccc1CCNc1ncnc2nc[nH]c12	.	.	.	3%	.	26%
Cc1ccc(C)c(NC(=O)c2cc(S(=O)(=O)N3CCCc4ccccc43)ccc2F)c1	.	.	8%	-15%	0%[59 µM]	28%
Cc1nn(C(=O)c2ccccc2)c(C)c1S(=O)(=O)N1CCOCC1	.	.	-2%	-22%	?	26%[57 µM]
CNCCCOc1ccc(C)cc1Br	-5%	2	56µM*	3.2µM*	?	?
COc1ccc(C(=O)NC(C)c2nnc(SCc3ccc(Cl)c(Cl)c3)n2C)cc1 (centres undefined)	-7%	.	?	-17%	32µM*	0%
CC(=O)NC(Cc1ccc(C)cc1)C(=O)NC1CCN(C(=O)c2ccc([N+](=O)[O-])cc2)CC1 (centres undefined)	-21%	5	4%	-8%	16%[59 µM]	14%
OCCN1CCN(CC/C=C2/c3ccccc3Sc3ccc(C(F)(F)F)cc32)CC1	-2%	20	?	?	11µM*!	4%
COc1cc(/C=N/NC(=O)c2cccc(S(=O)(=O)N3CCCC3)c2)ccc1O	-7%	2	3%	-24%	5%[0.501 µM]	15%
COc1ccc(Cn2c3nc4ccccc4nc3c3c(=O)n(Cc4ccco4)c(C)nc32)cc1	.	.	50µM*	.	?	.
O=C(NCc1ccccc1Cl)c1ccc2c(c1)nnn2C1CCCC1	.	.	1%	3%	-9%[59 µM]	36%
Cc1ccc(-c2nc(S(=O)(=O)c3ccc(F)cc3)c(SCC(=O)NCC3CCCO3)o2)cc1 (centres undefined)	19µM*	4	1%	-19%[57.1 µM]	14µM*	-19%
CC(=O)Nc1ccc(Sc2ccc([N+](=O)[O-])o2)cc1	21µM*	-3	.	-30%	.	-24%
CCCCNC(=O)CSc1nc2ccccc2nc1Cc1ccccc1	.	.	3%	2%	4%[59 µM]	28%[57 µM]
COc1cc(F)c(S(=O)(=O)N2CCCN(S(=O)(=O)c3ccc4c(c3)OCCO4)CC2)c(F)c1	.	.	.	-16%	.	.
C=CCn1c(C(C)NC(=O)c2cccc(C)c2)n[nH]c1=S (centres undefined)	-9%	-5	-4%	18µM*	28µM*	39%
SMILES	PLK1 PBD block	PI5P4K alpha inh	BAZ2B block	JMJD2A Tudor inh	G9a block	HP1b binding inh
O=C(CCCn1c(=S)[nH]c2cc3c(cc2c1=O)OCO3)NCc1ccco1	1%	-11	-1%	-5%	4%	38%
COc1ccc(/C(C)=N/NC(=O)CNC(=O)/C=C\c2ccco2)cc1	?	-29	79µM*	?	-29%	-7%
Cc1ccc(N=CC2=C(O)CC(c3ccco3)CC2=O)cc1 (centres undefined)	0%	.	-2%	-6%	.	25%
Cc1ccc(C(=O)N/C(=C\c2ccc(F)cc2)C(=O)NCCCn2ccnc2)cc1	0%	0	79µM*	-15%	8%	55%
COc1cccc(-c2nc(-c3ccc4c(c3)NC(=O)CO4)cs2)c1	13µM*	-3	-12%	-21%	-4%[59 µM]	-3%
O=c1c2cc(C(F)(F)F)ccc2sn1-c1ccccc1	2.7µM*	-102*	.	.	.	.
Cc1ccc(NC(=O)C2CCCN(S(=O)(=O)c3cccc4nsnc34)C2)cc1C (centres undefined)	.	.	.	-8%	3%[59 µM]	30%
CN(C)c1ccc(C=c2c3cc([N+](=O)[O-])ccc3n3c2cc(-c2ccccc2)[n+]3C)cc1	2.7µM*	-78*	.	11µM*	.	11µM*
c1ccc2sc(NCC3CCCO3)nc2c1 (centres undefined)	0%	1	-8%	-5%	3%	43%
Cc1oc(-c2ccc(Cl)cc2)cc1C(=O)/C(C#N)=C/Nc1ccccc1	-9%	-4	-8%	-18%	28µM*	-2%
CC(=O)Nc1ccc(SCC(=O)NC(=O)c2ccccc2Br)cc1	30µM*	-16	-5%	-1%	?	40%
CC(NC(=O)COc1ccc([N+](=O)[O-])cc1)c1ccccc1 (centres undefined)	12µM*	-17	-17%	?	-19%	7%
CCCCN(C(=O)c1cc2c(s1)CCC2)c1c(N)n(CC(C)C)c(=O)[nH]c1=O	-5%	?	?	-35%	2%[12.7 µM]	-6%
CCCSc1nc2c(c(=O)[nH]1)C(c1ccc(O)c(OCC)c1)CC(=O)N2 (centres undefined)	.	.	-5%	-1%	0%[59 µM]	10%
Cc1cc(C)n(-c2ncccc2[N+](=O)[O-])n1	-1%	-3	0%	-5%	.	3%
COC(=O)c1ccc(NC(=O)CSc2ccccn2)cc1	-11%	3	-22%	-1%	?	13%
CCCCn1c(-c2ccco2)n[nH]c1=S	?	2	-4%	3.2µM*	5µM*	?
COc1ccccc1NC(=O)C1=C(C)Nc2nc(SCc3ccccc3F)nn2C1c1cccs1 (centres undefined)	.	.	-4%	-13%	-23%[59 µM]	-4%
CCCCCCCCN1C(=O)[C@H](CC(=O)NCC23CC4CC(CC(C4)C2)C3)C[C@@]2(C(=O)OCC)CCC=C12	-2%	7	.	.	.	.
CCN(C(=O)CSc1nc2ccccc2n1CC(=O)Nc1cccc(C#N)c1)c1ccccc1	.	.	-9%	-22%	-32%[59 µM]	36%
O=C(NCCC(=O)N1CCN(c2ccc(F)cc2)CC1)c1ccco1	-10%	-5	10%	-28%	50µM*	-4%
O=C1CCCc2c1cc(C(=O)Nc1ccc(Br)cn1)c(=O)n2-c1ccccc1	-16%	-15	-4%	79µM*	-38%[12.7 µM]	23%
